Targets with a hit are over-represented here; the source holds about 7,900 in all. About 0.6% of all pairs of compound and target were hits.
Experiments:
Experiment in all cases: log2 fold change, soluble protein after heating vs DMSO (PISA); higher = thermal stabilisation; K562 cells, 10 uM, 30 min; active = over 0.2 and 3.5 SD of the protein, either way, in both replicates (recomputed)
[1] = compound: CS(=O)(=O)c1ccc(-c2cnc(N)c(C(=O)Nc3ccccc3)n2)cc1
Summary of the method: (§1)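 Quantification of soluble protein used TMTpro 16plex LC-MS/MS, with channel sums equalised. Samples were the supernatant after 21,000xg for 90 min of pooled aliquots from K562 cells (2×10^6 cells/mL) treated with 10 μM compound for 30 min, heated for 3 min over 48°C-58°C, and extracted in PBS with 0.5% NP-40 at 4°C. Values, from duplicates, describe thermal stability against control samples on a log2 fold-change scale.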

crizotinib = compound: C[C@@H](Oc1cc(-c2cnn(C3CCNCC3)c2)cnc1N)c1c(Cl)ccc(F)c1Cl [crizotinib]
Summary of the method: as §1

[2] = compound: C[C@@H]1COCCN1C2=NC(=NC(=C2)C3(CC3)S(=O)(=O)C)C4=C5C=CNC5=CC=C4
Summary of the method: as §1

[3] = compound: C[C@H](C1=CC=C(C=C1)C(=O)NC2=C3C=CNC3=NC=C2)N
Summary of the method: as §1

duvelisib = compound: C[C@H](Nc1ncnc2nc[nH]c12)c1cc2cccc(Cl)c2c(=O)n1-c1ccccc1 [duvelisib]
Summary of the method: as §1

gandotinib = compound: Cc1cc(Nc2cc(CN3CCOCC3)c3nc(C)c(Cc4ccc(Cl)cc4F)n3n2)n[nH]1 [gandotinib]
Summary of the method: as §1

tozasertib = compound: Cc1cc(Nc2cc(N3CCN(C)CC3)nc(Sc3ccc(NC(=O)C4CC4)cc3)n2)n[nH]1 [tozasertib]
Summary of the method: as §1

[4] = compound: Cc1cc(SCc2sc(-c3ccc(C(F)(F)F)cc3)nc2C)ccc1OCC(=O)O
Summary of the method: as §1

doramapimod = compound: Cc1ccc(-n2nc(C(C)(C)C)cc2NC(=O)Nc2ccc(OCCN3CCOCC3)c3ccccc23)cc1 [doramapimod]
Summary of the method: as §1

ispinesib = compound: Cc1ccc(C(=O)N(CCCN)[C@@H](c2nc3cc(Cl)ccc3c(=O)n2Cc2ccccc2)C(C)C)cc1 [ispinesib]
Summary of the method: as §1

bafetinib = compound: Cc1ccc(NC(=O)c2ccc(CN3CC[C@H](N(C)C)C3)c(C(F)(F)F)c2)cc1Nc1nccc(-c2cncnc2)n1 [bafetinib]
Summary of the method: as §1

[5] = compound: Cc1cccc(CC(=O)N2CCc3c2ccc(-c2cn(C)c4ncnc(N)c24)c3F)n1
Summary of the method: as §1

nilotinib = compound: Cc1cn(-c2cc(NC(=O)c3ccc(C)c(Nc4nccc(-c5cccnc5)n4)c3)cc(C(F)(F)F)c2)cn1 [nilotinib]
Summary of the method: as §1

[6] = compound: Cc1nc(Nc2n[nH]c3c2CN(C(=O)N[C@H](CN(C)C)c2ccccc2)C3(C)C)c2sccc2n1
Summary of the method: as §1

dasatinib = compound: Cc1nc(Nc2ncc(C(=O)Nc3c(C)cccc3Cl)s2)cc(N2CCN(CCO)CC2)n1 [dasatinib]
Summary of the method: as §1

[7] = compound: Cc1ncc(-c2ccnc(Nc3ccc(S(C)(=O)=O)cc3)n2)n1C(C)C
Summary of the method: as §1

[8] = compound: Cn1cc(-c2ccc3c(c2)CCN3C(=O)Cc2cccc(C(F)(F)F)c2)c2c(N)ncnc21
Summary of the method: as §1

[9] = compound: Cn1cc(-c2ccc3nnc(C(F)(F)c4ccc5ncccc5c4)n3n2)cn1
Summary of the method: as §1

tipifarnib = compound: Cn1cncc1[C@@](N)(c1ccc(Cl)cc1)c1ccc2c(c1)c(-c1cccc(Cl)c1)cc(=O)n2C [tipifarnib]
Summary of the method: as §1

mubritinib = compound: FC(F)(F)c1ccc(/C=C/c2nc(COc3ccc(CCCCn4ccnn4)cc3)co2)cc1 [mubritinib]
Summary of the method: as §1

Measured: log2 fold change

POLR2I (UniProt P36954)
inactive: [1] 0.003 | crizotinib 0.334 | [2] 0.052 | [3] 0.001 | duvelisib 0.085 | gandotinib 0.336 | tozasertib -0.086 | [4] -0.032 | doramapimod -0.047 | ispinesib 0.127 | bafetinib -0.044 | [5] 0.024 | nilotinib -0.026 | [6] 0.233 | dasatinib 0.079 | [7] 0.338 | [8] -0.029 | [9] 0.021 | tipifarnib 0.072 | mubritinib -0.054

PCNT (UniProt O95613)
inactive: [1] 0.119 | crizotinib 0.023 | [2] 0.09 | [3] 0.153 | duvelisib -0.003 | gandotinib 0.06 | tozasertib 0.032 | [4] -0.006 | doramapimod -0.023 | ispinesib -0.099 | bafetinib -0.227 | [5] -0.324 | nilotinib -0.117 | [6] 0.045 | dasatinib 0.085 | [7] -0.002 | [8] -0.076 | [9] 0.107 | tipifarnib 0.127 | mubritinib -0.004

PPP4R3B (UniProt Q5MIZ7)
inactive: [1] -0.003 | crizotinib 0.124 | [2] 0.064 | [3] -0.035 | duvelisib 0.048 | gandotinib -0.075 | tozasertib 0.149 | [4] 0.056 | doramapimod 0 | ispinesib 0.056 | bafetinib -0.054 | [5] 0.116 | nilotinib -0.032 | [6] -0.006 | dasatinib -0.03 | [7] -0.013 | [8] 0.037 | [9] 0.054 | tipifarnib -0.041 | mubritinib 0.006

PTDSS1 (UniProt P48651)
inactive: [1] -0.029 | crizotinib -0.141 | [2] -0.05 | [3] 0.209 | duvelisib -0.225 | gandotinib -0.039 | tozasertib -0.048 | [4] 0.105 | doramapimod 0.151 | ispinesib -0.326 | bafetinib -0.125 | [5] 0.092 | nilotinib -0.166 | [6] 0.084 | dasatinib -0.002 | [7] 0.017 | [8] -0.089 | [9] 0.042 | tipifarnib 0.018 | mubritinib -0.074

PARL (UniProt Q9H300)
UniProt Q9H300, sequence (Q9H300 whole entry, looked up): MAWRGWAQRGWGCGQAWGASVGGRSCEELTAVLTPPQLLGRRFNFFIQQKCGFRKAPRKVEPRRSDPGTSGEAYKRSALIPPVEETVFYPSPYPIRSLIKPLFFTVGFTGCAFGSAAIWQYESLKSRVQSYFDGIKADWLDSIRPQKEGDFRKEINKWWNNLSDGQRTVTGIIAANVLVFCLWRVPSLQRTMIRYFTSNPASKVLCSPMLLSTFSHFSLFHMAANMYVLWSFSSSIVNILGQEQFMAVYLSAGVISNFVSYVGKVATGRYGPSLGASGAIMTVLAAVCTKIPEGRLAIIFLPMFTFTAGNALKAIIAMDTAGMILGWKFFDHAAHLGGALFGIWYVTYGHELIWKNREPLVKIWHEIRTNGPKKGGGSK
inactive: [1] -0.004 | crizotinib -0.036 | [2] 0.186 | [3] -0.011 | duvelisib 0.03 | gandotinib 0.025 | tozasertib -0.017 | [4] -0.035 | doramapimod -0.009 | ispinesib -0.193 | bafetinib -0.169 | [5] 0.061 | nilotinib 0.047 | [6] -0.011 | dasatinib 0.015 | [7] 0.018 | [8] 0.017 | [9] 0.051 | tipifarnib -0.023 | mubritinib 0.021

PHKG2 (UniProt P15735)
UniProt P15735, sequence (P15735 whole entry, looked up): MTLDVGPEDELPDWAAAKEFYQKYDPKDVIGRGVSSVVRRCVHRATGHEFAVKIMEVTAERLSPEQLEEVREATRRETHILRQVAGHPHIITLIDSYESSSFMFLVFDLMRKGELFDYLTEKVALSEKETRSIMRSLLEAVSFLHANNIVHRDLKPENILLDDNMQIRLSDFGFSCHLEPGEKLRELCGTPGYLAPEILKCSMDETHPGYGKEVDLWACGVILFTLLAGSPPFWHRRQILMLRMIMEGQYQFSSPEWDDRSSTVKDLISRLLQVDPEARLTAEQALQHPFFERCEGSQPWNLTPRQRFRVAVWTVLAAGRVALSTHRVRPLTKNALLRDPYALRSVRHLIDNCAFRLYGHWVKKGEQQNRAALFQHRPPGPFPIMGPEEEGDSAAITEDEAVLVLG
active: [6] 0.321
inactive: [1] 0.015 | crizotinib 0 | [2] -0.097 | [3] 0.053 | duvelisib -0.077 | gandotinib -0.017 | tozasertib -0.134 | [4] -0.006 | doramapimod 0.044 | ispinesib 0.018 | bafetinib -0.047 | [5] 0.044 | nilotinib -0.177 | dasatinib -0.306 | [7] 0.011 | [8] -0.024 | [9] -0.017 | tipifarnib -0.046 | mubritinib -0.127

PRPF38A (UniProt Q8NAV1)
UniProt Q8NAV1, sequence (Q8NAV1 whole entry, looked up): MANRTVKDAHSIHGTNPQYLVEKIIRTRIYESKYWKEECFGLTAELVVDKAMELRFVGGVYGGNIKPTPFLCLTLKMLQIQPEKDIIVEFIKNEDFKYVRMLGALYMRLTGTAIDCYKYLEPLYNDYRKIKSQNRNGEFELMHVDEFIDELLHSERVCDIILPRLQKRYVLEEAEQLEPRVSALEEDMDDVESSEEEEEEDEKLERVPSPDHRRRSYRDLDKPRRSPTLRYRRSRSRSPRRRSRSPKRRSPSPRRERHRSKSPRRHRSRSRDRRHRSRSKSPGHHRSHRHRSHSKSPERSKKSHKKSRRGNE
inactive: [1] -0.029 | crizotinib 0.018 | [2] 0.017 | [3] 0.009 | duvelisib 0.037 | gandotinib -0.042 | tozasertib -0.071 | [4] 0.017 | doramapimod 0.006 | ispinesib -0.024 | bafetinib 0.048 | [5] 0.025 | nilotinib -0.006 | dasatinib -0.033 | [7] -0.073 | [8] -0.011 | [9] -0.08 | tipifarnib 0.036 | mubritinib 0.201
active: [6] -0.871

PCBP2 isoform 3 (UniProt Q15366)
UniProt Q15366, sequence (Q15366 whole entry, looked up): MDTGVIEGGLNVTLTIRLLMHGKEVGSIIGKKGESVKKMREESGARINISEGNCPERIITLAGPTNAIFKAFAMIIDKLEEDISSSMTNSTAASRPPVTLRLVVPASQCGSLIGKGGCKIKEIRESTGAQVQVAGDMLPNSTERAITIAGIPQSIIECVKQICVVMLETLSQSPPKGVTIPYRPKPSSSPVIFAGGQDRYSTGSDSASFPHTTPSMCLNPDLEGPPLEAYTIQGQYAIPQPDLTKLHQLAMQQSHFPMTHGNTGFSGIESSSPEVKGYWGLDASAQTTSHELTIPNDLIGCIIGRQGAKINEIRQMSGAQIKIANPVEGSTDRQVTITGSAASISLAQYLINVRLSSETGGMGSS
inactive: [1] -0.036 | crizotinib -0.018 | [2] 0.06 | [3] -0.031 | duvelisib -0.006 | gandotinib -0.065 | tozasertib 0.056 | [4] 0.072 | doramapimod -0.008 | ispinesib 0.005 | bafetinib 0.037 | [5] 0.083 | nilotinib -0.095 | [6] -0.156 | dasatinib -0.132 | [7] -0.058 | [8] 0.007 | [9] 0.018 | tipifarnib -0.08 | mubritinib 0.004

POM121 (UniProt Q96HA1)
inactive: [1] 0.024 | crizotinib -0.139 | [2] -0.016 | [3] 0.084 | duvelisib -0.022 | gandotinib -0.043 | tozasertib 0.014 | [4] 0.008 | doramapimod 0.134 | bafetinib -0.114 | [5] 0.012 | nilotinib 0.135 | [6] 0 | dasatinib -0.051 | [7] -0.177 | [8] -0.081 | [9] -0.063 | tipifarnib 0.021
active: ispinesib -0.307

PSMD11 (UniProt O00231)
UniProt O00231, sequence (O00231 whole entry, looked up): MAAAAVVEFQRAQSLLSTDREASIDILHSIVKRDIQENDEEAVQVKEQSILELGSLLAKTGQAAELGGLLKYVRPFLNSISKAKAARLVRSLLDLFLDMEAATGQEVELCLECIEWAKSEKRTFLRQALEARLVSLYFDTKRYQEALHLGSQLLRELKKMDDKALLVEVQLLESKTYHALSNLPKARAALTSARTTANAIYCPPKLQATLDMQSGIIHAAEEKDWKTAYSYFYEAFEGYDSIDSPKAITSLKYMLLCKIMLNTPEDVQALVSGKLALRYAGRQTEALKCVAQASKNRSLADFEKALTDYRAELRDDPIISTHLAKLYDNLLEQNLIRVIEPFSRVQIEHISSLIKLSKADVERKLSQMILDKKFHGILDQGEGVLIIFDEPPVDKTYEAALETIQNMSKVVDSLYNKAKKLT
inactive: [1] 0.036 | crizotinib -0.024 | [2] -0.035 | [3] 0.074 | duvelisib -0.04 | gandotinib 0.046 | tozasertib 0.08 | [4] 0.07 | doramapimod 0.013 | ispinesib 0.045 | bafetinib 0.15 | [5] 0.042 | nilotinib 0.054 | [6] 0.068 | dasatinib -0.004 | [7] -0.014 | [8] -0.074 | [9] -0.043 | tipifarnib -0.021 | mubritinib -0.054

PLBD1 (UniProt Q6P4A8)
UniProt Q6P4A8, sequence (Q6P4A8 whole entry, looked up): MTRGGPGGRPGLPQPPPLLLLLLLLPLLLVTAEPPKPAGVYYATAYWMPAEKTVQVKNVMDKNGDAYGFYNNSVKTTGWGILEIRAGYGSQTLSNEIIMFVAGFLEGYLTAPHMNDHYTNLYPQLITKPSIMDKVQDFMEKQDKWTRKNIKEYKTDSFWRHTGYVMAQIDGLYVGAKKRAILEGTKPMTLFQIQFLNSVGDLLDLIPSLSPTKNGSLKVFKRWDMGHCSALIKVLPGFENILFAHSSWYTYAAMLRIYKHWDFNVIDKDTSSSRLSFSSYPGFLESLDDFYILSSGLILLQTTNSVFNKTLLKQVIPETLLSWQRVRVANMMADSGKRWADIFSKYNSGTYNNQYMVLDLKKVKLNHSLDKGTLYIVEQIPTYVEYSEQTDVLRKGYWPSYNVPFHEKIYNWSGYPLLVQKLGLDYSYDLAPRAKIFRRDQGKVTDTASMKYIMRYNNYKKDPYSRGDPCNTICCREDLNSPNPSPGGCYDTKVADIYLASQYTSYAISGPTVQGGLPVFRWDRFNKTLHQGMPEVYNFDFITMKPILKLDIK
inactive: [1] -0.01 | crizotinib -0.082 | [2] 0.009 | [3] -0.032 | duvelisib 0.01 | gandotinib 0.011 | tozasertib -0.005 | [4] -0.032 | doramapimod -0.007 | ispinesib 0.016 | bafetinib -0.143 | [5] 0 | nilotinib 0.021 | [6] -0.029 | dasatinib -0.063 | [7] -0.035 | [8] 0.041 | [9] 0.081 | tipifarnib 0.038 | mubritinib 0.052

PRPF31 (UniProt Q8WWY3)
UniProt Q8WWY3, sequence (Q8WWY3 whole entry, looked up): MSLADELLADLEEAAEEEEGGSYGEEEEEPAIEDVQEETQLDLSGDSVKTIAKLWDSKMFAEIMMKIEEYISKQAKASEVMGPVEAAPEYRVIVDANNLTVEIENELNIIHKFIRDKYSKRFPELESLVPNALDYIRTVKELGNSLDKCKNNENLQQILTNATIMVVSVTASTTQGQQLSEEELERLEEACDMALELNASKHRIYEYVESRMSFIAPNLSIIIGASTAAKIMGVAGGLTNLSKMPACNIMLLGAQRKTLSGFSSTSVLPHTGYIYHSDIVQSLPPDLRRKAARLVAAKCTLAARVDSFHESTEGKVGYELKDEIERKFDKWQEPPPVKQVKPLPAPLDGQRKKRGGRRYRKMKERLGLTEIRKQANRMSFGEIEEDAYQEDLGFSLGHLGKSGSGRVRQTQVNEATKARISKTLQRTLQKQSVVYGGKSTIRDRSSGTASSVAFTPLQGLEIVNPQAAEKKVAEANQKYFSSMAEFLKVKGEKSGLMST
inactive: [1] 0.041 | crizotinib 0.013 | [2] 0.181 | [3] 0.137 | duvelisib 0.133 | gandotinib -0.044 | tozasertib 0.08 | [4] 0.159 | doramapimod 0.069 | ispinesib -0.029 | bafetinib -0.012 | [5] 0.01 | nilotinib -0.037 | dasatinib -0.274 | [7] -0.387 | [8] 0.055 | [9] 0.053 | tipifarnib -0.031 | mubritinib -0.014
active: [6] -0.572

PMM1 (UniProt Q92871)
UniProt Q92871, sequence (Q92871 whole entry, looked up): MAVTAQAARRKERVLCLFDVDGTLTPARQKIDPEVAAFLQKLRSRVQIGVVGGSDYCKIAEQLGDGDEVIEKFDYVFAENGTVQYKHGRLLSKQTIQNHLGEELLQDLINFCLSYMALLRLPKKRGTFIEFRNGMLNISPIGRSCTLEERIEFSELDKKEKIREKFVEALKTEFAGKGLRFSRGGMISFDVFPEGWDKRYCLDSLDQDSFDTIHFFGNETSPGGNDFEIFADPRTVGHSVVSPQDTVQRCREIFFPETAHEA
active: nilotinib -0.606
inactive: [1] 0.051 | crizotinib 0.008 | [2] 0.032 | [3] 0.019 | duvelisib 0.07 | gandotinib -0.075 | tozasertib -0.114 | [4] -0.011 | doramapimod 0.027 | ispinesib 0.026 | bafetinib -0.2 | [5] 0.022 | [6] -0.152 | dasatinib -0.027 | [7] 0.003 | [8] 0.05 | [9] 0.025 | tipifarnib 0.134 | mubritinib 0.066

PPIL2 (UniProt Q13356)
UniProt Q13356, sequence (Q13356 whole entry, looked up): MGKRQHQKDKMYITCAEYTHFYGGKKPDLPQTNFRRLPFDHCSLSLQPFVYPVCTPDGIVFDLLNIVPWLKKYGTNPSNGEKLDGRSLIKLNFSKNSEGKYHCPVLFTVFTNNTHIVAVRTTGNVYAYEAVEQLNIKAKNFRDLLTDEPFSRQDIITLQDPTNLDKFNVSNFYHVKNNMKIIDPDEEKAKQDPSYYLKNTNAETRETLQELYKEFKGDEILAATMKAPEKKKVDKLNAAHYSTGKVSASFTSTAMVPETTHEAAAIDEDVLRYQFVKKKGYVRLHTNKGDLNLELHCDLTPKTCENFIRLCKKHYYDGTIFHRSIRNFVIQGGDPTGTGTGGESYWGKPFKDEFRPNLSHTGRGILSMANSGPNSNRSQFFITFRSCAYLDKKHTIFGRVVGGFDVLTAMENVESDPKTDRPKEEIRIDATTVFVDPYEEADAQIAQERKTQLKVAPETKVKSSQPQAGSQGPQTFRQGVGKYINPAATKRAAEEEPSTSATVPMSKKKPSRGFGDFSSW
inactive: [1] 0.029 | crizotinib 0.027 | [2] 0.061 | [3] -0.012 | duvelisib 0.121 | gandotinib -0.081 | tozasertib 0.039 | [4] 0.131 | doramapimod -0.079 | ispinesib 0.037 | bafetinib -0.008 | [5] 0.032 | nilotinib -0.056 | [6] -0.086 | dasatinib -0.127 | [7] 0.068 | [8] 0.03 | [9] 0.046 | tipifarnib -0.142 | mubritinib 0.011

PCID2 (UniProt Q5JVF3)
UniProt Q5JVF3, sequence (Q5JVF3 whole entry, looked up): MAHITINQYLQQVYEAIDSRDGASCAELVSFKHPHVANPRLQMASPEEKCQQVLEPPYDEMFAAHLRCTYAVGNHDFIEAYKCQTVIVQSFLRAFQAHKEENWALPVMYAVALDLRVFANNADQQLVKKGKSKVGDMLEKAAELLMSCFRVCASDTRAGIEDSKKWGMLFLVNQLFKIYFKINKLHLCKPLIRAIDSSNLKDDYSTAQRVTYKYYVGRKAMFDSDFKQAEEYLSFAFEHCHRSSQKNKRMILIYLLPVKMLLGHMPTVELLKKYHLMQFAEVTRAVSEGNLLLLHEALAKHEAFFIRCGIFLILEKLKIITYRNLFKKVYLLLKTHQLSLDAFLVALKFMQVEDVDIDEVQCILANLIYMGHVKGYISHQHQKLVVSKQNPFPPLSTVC
inactive: [1] 0.157 | crizotinib -0.171 | [2] -0.138 | [3] 0.246 | duvelisib -0.02 | gandotinib -0.149 | tozasertib -0.028 | [4] 0.058 | doramapimod -0.005 | ispinesib -0.096 | bafetinib 0.07 | [5] 0.078 | nilotinib -0.013 | [6] -0.061 | dasatinib -0.254 | [7] -0.02 | [8] 0.038 | [9] -0.036 | tipifarnib -0.071 | mubritinib 0.109

PUF60 (UniProt Q9UHX1)
UniProt Q9UHX1, sequence (Q9UHX1 whole entry, looked up): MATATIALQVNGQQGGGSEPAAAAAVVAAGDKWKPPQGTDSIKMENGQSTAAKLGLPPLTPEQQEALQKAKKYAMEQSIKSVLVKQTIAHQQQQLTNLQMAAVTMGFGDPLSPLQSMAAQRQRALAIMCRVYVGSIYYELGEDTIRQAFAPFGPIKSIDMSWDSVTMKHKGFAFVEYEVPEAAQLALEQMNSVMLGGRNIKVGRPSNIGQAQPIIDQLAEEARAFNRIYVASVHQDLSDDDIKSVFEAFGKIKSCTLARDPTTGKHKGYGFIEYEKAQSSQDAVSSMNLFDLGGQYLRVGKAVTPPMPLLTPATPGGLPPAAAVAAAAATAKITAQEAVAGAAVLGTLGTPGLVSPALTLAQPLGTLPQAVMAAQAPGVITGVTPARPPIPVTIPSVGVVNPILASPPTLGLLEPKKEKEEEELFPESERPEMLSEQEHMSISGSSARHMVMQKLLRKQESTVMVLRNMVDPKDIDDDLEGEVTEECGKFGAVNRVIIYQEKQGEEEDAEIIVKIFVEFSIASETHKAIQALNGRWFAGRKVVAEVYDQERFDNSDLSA
inactive: [1] -0.012 | crizotinib 0.031 | [2] 0.025 | [3] -0.199 | duvelisib 0.01 | gandotinib -0.09 | tozasertib 0.081 | [4] 0.056 | doramapimod -0.041 | ispinesib 0.039 | bafetinib 0.077 | [5] -0.04 | nilotinib -0.022 | dasatinib -0.085 | [7] -0.001 | [8] 0.008 | [9] -0.046 | tipifarnib -0.034 | mubritinib 0.024
active: [6] -0.703

— the supplement of paper PMC10849652
